Data from PubChem BioAssay (EPA / NIEHS).
Records with an inconclusive call do not appear. Where a structure was tested more than once in an assay, its records may differ in their call. Active and inactive are the calls of the source. The calls were made as follows, unless noted: active = hit-call score of the fitted dose curve at least 0.9, where 1 is the maximum; inactive = score below 0.9.

Legend:
[1] = read-out: Interleukin-8 (IL8), CXCL8 (gene 3576); assay: BSK_3C_IL8: BioMAP Diversity Plus: 3C Assay for Interleukin-8 (IL8) Biomarker Activity (AID 2283020); conditions: primary human endothelial cells (HUVEC); actives raise or lower the signal
Summary of the method: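 ELISA read-out of IL-8 from human umbilical vein endothelium, measured 24 h after chemical dosing. Activity is expressed relative to DMSO negative control, with both increases and decreases fitted.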

[2] = read-out: Monokine induced gamma interferon (MIG), CXCL9 (gene 4283); assay: BSK_3C_MIG: BioMAP Diversity Plus: 3C Assay for Monokine induced gamma interferon (MIG) Biomarker Activity (AID 2283021); conditions: primary human endothelial cells (HUVEC); actives raise or lower the signal
Summary of the method: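 Read-out is ELISA detection of MIG on human umbilical vein endothelial cells, taken 24 h after dosing. Gain or loss of signal was scored relative to DMSO controls using bidirectional curve fitting.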

[3] = BSK_3C_SRB: Viability Assessment in the BioMAP Diversity Plus: 3C Assay (AID 2283023); conditions: primary human endothelial cells (HUVEC);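 also: fitted both ways against DMSO so a hit may be signal rise or drop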
Summary of the method: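 Absorbance at 560 nm of sulforhodamine B-stained (0.1%) total protein served as a cytotoxicity readout in human umbilical vein endothelial cells, 24 h after chemical treatment. Signal was fitted bidirectionally relative to DMSO.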

[4] = read-out: Matrix Metallopeptidase 1 (MMP1), MMP1 (gene 4312); assay: BSK_BE3C_MMP1: BioMAP Diversity Plus: BE3C Assay for Matrix Metallopeptidase 1 (MMP1) Biomarker Activity (AID 2283024); conditions: primary human bronchial epithelial cells; actives raise or lower the signal
Summary of the method: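 Human bronchial epithelial cells (BE3C system) exposed to compound for 24 h; MMP1 then quantified by ELISA. Activity was fitted in both directions relative to DMSO.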

[5] = BSK_3C_Vis: BioMAP Diversity Plus: 3C Assay for Morphology Visualization (AID 2283025); conditions: primary human endothelial cells (HUVEC);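 also: fitted both ways so gain or loss versus DMSO counts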
Summary of the method: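 Chemicals were added to primary human umbilical vein endothelium, cells were incubated 24 h, and morphology was then visualized by light microscopy. Gain or loss of signal was fitted bidirectionally relative to DMSO.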

[6] = read-out: Pselectin, SELP (gene 6403); assay: BSK_4H_Pselectin: BioMAP Diversity Plus: 4H Assay for Pselectin Biomarker Activity (AID 2283026); conditions: primary human endothelial cells (HUVEC); actives raise or lower the signal
Summary of the method: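 ELISA read-out of P-selectin on human umbilical vein endothelium after 24 h of dosing. Values derive from bidirectional fitting relative to DMSO. Parallel SRB protein staining flagged overt cytotoxicity.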

[7] = BSK_4H_SRB: Viability Assessment in the BioMAP Diversity Plus: 4H Assay (AID 2283027); conditions: primary human endothelial cells (HUVEC);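 also: cells exposed to compound for 24 h before staining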
Summary of the method: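 Human umbilical vein endothelial cells, 24 h after chemical dosing; total protein measured by 0.1% sulforhodamine B staining after 10% TCA fixation, read at 560 nm. Bidirectional fitting against DMSO.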

[8] = BSK_BE3C_SRB: Viability Assessment in the BioMAP Diversity Plus: BE3C Assay (AID 2283028); conditions: primary human bronchial epithelial cells
Summary of the method: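 Cells (human bronchial epithelial, primary) are treated with chemicals, and after 24 h the parallel cultures are fixed in 10% TCA. These are then stained with 0.1% SRB and read at 560 nm. Gain or loss of signal is fitted relative to DMSO.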

[9] = read-out: Thrombomodulin, THBD (gene 7056); assay: BSK_3C_Thrombomodulin: BioMAP Diversity Plus: 3C Assay for Thrombomodulin Biomarker Activity (AID 2283029); conditions: primary human endothelial cells (HUVEC); actives raise or lower the signal
Summary of the method: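 Read-out is ELISA of thrombomodulin on human umbilical vein endothelium 24 h after chemical dosing. Gain or loss of signal is scored relative to DMSO. Overt cytotoxicity is checked in parallel cultures by sulforhodamine B staining.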

[10] = read-out: Urokinase-type plasminogen activator receptor (uPAR), PLAUR (gene 5329); assay: BSK_4H_uPAR: BioMAP Diversity Plus: 4H Assay for Urokinase-type plasminogen activator receptor (uPAR) Biomarker Activity (AID 2283030); conditions: primary human endothelial cells (HUVEC); actives raise or lower the signal
Summary of the method: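 Cell-surface uPAR ELISA signal, measured 24 h after dosing human umbilical vein endothelial cells, was analyzed with bidirectional fitting relative to DMSO. Parallel SRB staining of total protein tracked overt cytotoxicity.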

[11] = read-out: Vascular endothelial growth factor receptor 2 (Homo sapiens) (UniProt P35968); assay: BSK_4H_VEGFRII: BioMAP Diversity Plus: 4H Assay for Vascular endothelial growth factor receptor 2 (VEGFR2) Biomarker Activity (AID 2283031); conditions: primary human endothelial cells (HUVEC); actives raise or lower the signal
Summary of the method: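 ELISA read-out of VEGFRII in primary human umbilical vein endothelium, taken 24 h after chemical treatment. Responses are expressed relative to DMSO, with bidirectional fitting.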

[12] = read-out: Human Leukocyte Antigen - DR isotype (HLADR), HLA-DRA (gene 3122); assay: BSK_BE3C_HLADR: BioMAP Diversity Plus: BE3C Assay for Human Leukocyte Antigen - DR isotype (HLADR) Biomarker Activity (AID 2283032); conditions: primary human bronchial epithelial cells; actives raise or lower the signal
Summary of the method: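 ELISA read-out of HLA-DR on human lung bronchial epithelial primary cells, measured 24 h post-dosing. Both increases and decreases were scored relative to DMSO vehicle.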

[13] = read-out: Vascular cell adhesion molecule 1 (VCAM1), VCAM1 (gene 7412); assay: BSK_4H_VCAM1: BioMAP Diversity Plus: 4H Assay for Vascular cell adhesion molecule 1 (VCAM1) Biomarker Activity (AID 2283033); conditions: primary human endothelial cells (HUVEC); actives raise or lower the signal;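 also: cell-surface VCAM-1 protein measured by ELISA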
Summary of the method: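 ELISA read-out of VCAM-1 on human umbilical vein endothelium 24 hours after chemical dosing; gain or loss of signal was fitted relative to DMSO, with sulforhodamine B staining of parallel cultures flagging overt cytotoxicity.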

[14] = read-out: Interferon-gamma inducible Protein 10 (IP10), CXCL10 (gene 3627); assay: BSK_BE3C_IP10: BioMAP Diversity Plus: BE3C Assay for Interferon-gamma inducible Protein 10 (IP10) Biomarker Activity (AID 2283034); conditions: primary human bronchial epithelial cells; actives raise or lower the signal
Summary of the method: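 Chemical is dosed onto human lung bronchial epithelial primary cells, cultures are incubated 24 h, and IP-10 is then quantified by ELISA. Gain or loss of signal is fitted in both directions relative to DMSO.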

[15] = read-out: Monokine induced gamma interferon (MIG), CXCL9 (gene 4283); assay: BSK_BE3C_MIG: BioMAP Diversity Plus: BE3C Assay for Monokine induced gamma interferon (MIG) Biomarker Activity (AID 2283035); conditions: primary human bronchial epithelial cells; actives raise or lower the signal;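 also: MIG protein measured by ELISA in BE3C cultures after 24 h of dosing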
Summary of the method: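 Primary human bronchial epithelial cells treated for 24 h; MIG levels measured by ELISA, fitted bidirectionally versus DMSO. Parallel SRB total-protein staining assessed cytotoxicity.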

[16] = read-out: Transforming growth factor beta 1 (TGFb1), TGFB1 (gene 7040); assay: BSK_BE3C_TGFb1: BioMAP Diversity Plus: BE3C Assay for Transforming growth factor beta 1 (TGFb1) Biomarker Activity (AID 2283036;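 also: TGF-b1 protein level measured by ELISA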); conditions: primary human bronchial epithelial cells; actives raise or lower the signal
Summary of the method: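 Primary human lung bronchial epithelial cells; compound exposure 24 h; TGF-b1 by ELISA; bidirectional fit, DMSO baseline. Parallel SRB total-protein staining for cytotoxicity.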

[17] = read-out: Plasminogen activator inhibitor-1 (PAI1), SERPINE1 (gene 5054); assay: BSK_BE3C_PAI1: BioMAP Diversity Plus: BE3C Assay for Plasminogen activator inhibitor-1 (PAI1) Biomarker Activity (AID 2283037); conditions: primary human bronchial epithelial cells; actives raise or lower the signal
Summary of the method: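 Primary human lung bronchial epithelial cells; chemical dosing; 24 h; PAI-1 measured by ELISA; bidirectional fit referenced to DMSO as negative control.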

[18] = read-out: urokinase plasminogen activator (uPA), PLAU (gene 5328); assay: BSK_BE3C_uPA: BioMAP Diversity Plus: BE3C Assay for urokinase plasminogen activator (uPA) Biomarker Activity (AID 2283038); conditions: primary human bronchial epithelial cells; actives raise or lower the signal;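 also: uPA protein level quantified by ELISA in cell cultures; uPA read one day after compound addition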
Summary of the method: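 Bronchial epithelial cells (human, primary); chemical 24 h; uPA by ELISA; bidirectional fit vs DMSO. SRB (0.1%, after 10% TCA fixation, 560 nm) in parallel cultures for cytotoxicity.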

[19] = read-out: Urokinase-type plasminogen activator receptor (uPAR), PLAUR (gene 5329); assay: BSK_BE3C_uPAR: BioMAP Diversity Plus: BE3C Assay for Urokinase-type plasminogen activator receptor (uPAR) Biomarker Activity (AID 2283039); conditions: primary human bronchial epithelial cells; actives raise or lower the signal;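 also: cells exposed to compound for one day before measurement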
Summary of the method: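 Human bronchial epithelial primary cells; chemical exposure 24 h; uPAR by ELISA; bidirectional fit vs DMSO control.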

[20] = target: human Vitamin D Receptor (VDR), VDR (gene 7421) (UniProt P11473); assay: ATG_VDR_TRANS: Attagene TRANS-FACTORIAL HepG2 Assay for human Vitamin D Receptor (VDR) (AID 2283022; active = hit-call score of the fitted dose curve at least 0.9, where 1 is the maximum)
human Vitamin D Receptor (VDR), VDR (gene 7421), sequence (P11473 whole entry, looked up, the tested form may be a part): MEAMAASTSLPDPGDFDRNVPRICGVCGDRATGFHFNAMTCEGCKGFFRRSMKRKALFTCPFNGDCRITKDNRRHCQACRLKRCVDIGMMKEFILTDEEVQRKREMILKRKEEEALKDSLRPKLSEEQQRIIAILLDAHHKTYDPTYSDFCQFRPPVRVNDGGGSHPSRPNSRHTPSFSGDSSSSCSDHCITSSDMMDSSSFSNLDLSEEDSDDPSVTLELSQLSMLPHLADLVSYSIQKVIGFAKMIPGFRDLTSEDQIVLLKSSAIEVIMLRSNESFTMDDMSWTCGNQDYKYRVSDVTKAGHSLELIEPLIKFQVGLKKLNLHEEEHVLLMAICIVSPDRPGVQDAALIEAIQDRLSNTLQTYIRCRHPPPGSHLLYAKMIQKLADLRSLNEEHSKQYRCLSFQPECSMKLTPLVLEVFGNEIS
Summary of the method: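 Steps: transfect HepG2 with GAL4-UAS-driven reporter constructs; dose compounds 24 h; isolate RNA, reverse-transcribe, PCR-amplify with 6-FAM-labelled primer extension and HpaI digestion; quantify fragments by capillary electrophoresis relative to DMSO.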

Measured: AC50

C=CN1CCCC1=O
not listed: [20]
inactive: all other assays above

OC[C@H]1O[C@@](CO)(O[C@H]2O[C@H](CO)[C@@H](O)[C@H](O)[C@H]2O)[C@@H](O)[C@@H]1O
not listed: [20]
inactive: all other assays above

OCC(CO)(CO)CO
inactive: all assays above

FC(F)(F)COC(OCC(F)(F)F)OCC(F)(F)F
not listed: [5] | [16]
inactive: all other assays above

c1ccc2ncccc2c1
not listed: [20]
inactive: all other assays above

O=C(O)c1cccc(C[C@@H]2COc3ccc(OCc4nc5cc(F)ccc5s4)cc3[C@@H]2O)c1
not listed: [20]
inactive: all other assays above

FC(F)C(F)(F)COCC1CO1 (stereo not drawn)
active: [12] 45.8 µM
inactive: [1] | [2] | [20] | [3] | [4] | [6] | [7] | [8] | [9] | [10] | [11] | [12] | [13] | [14] | [15] | [17] | [18] | [19]
